HEK293 tox = HEK 293 cell cytotoxicity | HEK 293 viability, ATP luminescence (CellTiter-Glo), 48-72 h | Potency, µM (doses to about 115 µM), for the others: at the highest dose activity change, negative = cytotoxicity, actives largely listed as inhibitors | 94,000 compounds, 6.6% hits | AID 1345083; also: nearly all actives have a fitted effect of over 60% in size
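Cells seeded first (HEK 293, 250 cells/well), then compound added by pintool. Incubation ran 48 or 72 hr at 37 degree Celsius. CellTiter-Glo was added and luminescence imaged after 10 min at room temperature.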
NIH3T3 tox = kills NIH 3T3 cells; NIH 3T3 viability, CellTiter-Glo ATP luminescence, 48-72 h; AID 1345082; 94,000 compounds, 4.3% hits; Potency, µM (doses to about 96.7 µM), for inactives: top-dose activity change, negative = cytotoxicity, most hits filed as inhibitors; also: nearly all actives have a fitted effect of over 55% in size
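Viability of NIH 3T3 cells after 48 or 72 hr compound treatment at 37 °C was assessed by CellTiter-Glo, with luminescence imaged following a 10 min room-temperature step.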
NPR1 antag = human Npr1 receptor antagonism; P16066; HEK293 hNpr1 GloSensor cGMP, ANP-stimulated luminescence; Potency, µM (series often up to 46.3 µM), for inactives: at the highest dose activity change, negative = inhibition, hits mostly inhibitors; 76,000 compounds, 1.6% hits; calls by dose curve; also: nearly all actives have a fitted effect of over 60% in size
Target sequence (P16066 whole entry, looked up): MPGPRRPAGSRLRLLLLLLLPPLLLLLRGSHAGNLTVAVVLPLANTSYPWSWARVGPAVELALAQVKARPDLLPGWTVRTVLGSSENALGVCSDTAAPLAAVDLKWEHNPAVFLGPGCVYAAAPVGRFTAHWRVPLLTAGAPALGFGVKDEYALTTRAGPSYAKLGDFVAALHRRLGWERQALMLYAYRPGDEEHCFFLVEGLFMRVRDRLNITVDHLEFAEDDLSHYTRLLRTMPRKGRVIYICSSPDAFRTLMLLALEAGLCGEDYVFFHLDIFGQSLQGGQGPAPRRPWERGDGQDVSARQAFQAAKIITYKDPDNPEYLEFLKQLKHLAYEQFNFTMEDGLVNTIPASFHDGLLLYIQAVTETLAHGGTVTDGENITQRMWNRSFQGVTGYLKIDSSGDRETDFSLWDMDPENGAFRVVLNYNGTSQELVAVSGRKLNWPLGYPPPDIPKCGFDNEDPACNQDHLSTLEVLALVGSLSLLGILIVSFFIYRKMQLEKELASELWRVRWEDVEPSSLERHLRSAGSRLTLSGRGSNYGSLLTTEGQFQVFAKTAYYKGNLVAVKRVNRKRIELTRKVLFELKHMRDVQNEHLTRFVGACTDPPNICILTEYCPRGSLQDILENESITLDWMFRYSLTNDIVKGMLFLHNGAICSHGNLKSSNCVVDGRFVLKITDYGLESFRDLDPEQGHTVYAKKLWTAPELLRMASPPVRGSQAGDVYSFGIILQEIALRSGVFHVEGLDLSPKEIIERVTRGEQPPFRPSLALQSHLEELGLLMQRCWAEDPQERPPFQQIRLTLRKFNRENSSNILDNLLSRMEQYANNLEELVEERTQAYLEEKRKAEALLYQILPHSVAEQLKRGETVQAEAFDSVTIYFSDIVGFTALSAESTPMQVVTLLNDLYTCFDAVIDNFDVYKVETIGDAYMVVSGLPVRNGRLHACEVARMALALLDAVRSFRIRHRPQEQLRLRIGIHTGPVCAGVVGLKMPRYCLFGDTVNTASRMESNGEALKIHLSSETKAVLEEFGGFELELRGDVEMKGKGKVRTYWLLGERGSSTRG
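HEK293 cells stably expressing human Npr1 and cGMP GloSensor pGS-40F, loaded 2 h with 2% GloSensor reagent, given compound 30 min at room temperature. Luminescence read before and 20 min after 0.1 nM hNppA.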
FLuc inh = Photinus pyralis luciferase inhibition; P08659; purified P. pyralis luciferase, luminescence, biochemical; Potency, µM (titrated, usually from 115 µM), usual class: inhibitors; 76,000 compounds, 2.5% hits; also: nearly all actives have a fitted effect of over 65% in size
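Biochemical qHTS: compound (6-point titration) added to 10uM D-luciferin plus 10uM ATP in Tris acetate pH 7.5 buffer with Mg, Tween-20 and BSA, then purified enzyme at 10nM; light output imaged.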
Starred values were filed as active, the others as inactive; [ ] = dose if it differs, or a comment. A selection: hits, their analogues and other compounds. The true share with any hit is near 11%. Unless noted, calls follow the shape of the dose curve; as a rule, active = well fitted curve in the direction sought with a large enough effect; inconclusive = small, poorly fitted or top-dose-only effect, or another doubt; inactive = no such curve, though single readings can be large; an effect the other way counts as inactive or inconclusive. % is scaled to controls: 0 for no effect and ±100 for the full control effect; potency is read from the fitted curve at half-maximal effect.

For CC(=O)c1ccc(NC(=O)N2Cc3[nH]cnc3C[C@H]2c2nc(-c3ccccc3)no2)cc1 the results were HEK293 tox 0%[172 µM], NIH3T3 tox -6%[138 µM], NPR1 antag -2%[70.6 µM] and FLuc inh inactive.
COc1cccc(C2CCN(Cc3cn(-c4ccccc4)nn3)C2)c1OC (stereo not given) was read as HEK293 tox 79µM*, NIH3T3 tox inconclusive, NPR1 antag -4% and FLuc inh inactive.
Fc1ccc(CN2CCC3(CC2)CC(c2cccnc2)=NO3)cc1 was read as HEK293 tox inconclusive, NIH3T3 tox inconclusive, NPR1 antag -5%[70.6 µM] and FLuc inh inactive.
COc1ccc(-c2noc([C@@H]3CCCN3C(=O)c3ccc(F)c(Cl)c3)n2)cc1OC was read as HEK293 tox 40µM*, NIH3T3 tox inconclusive, NPR1 antag 3% and FLuc inh inactive.
C=CCn1cc2c3c(cccc31)[C@H](CC(C)C)N[C@H](C(=O)N1CCN(C)CC1)C2 was read as HEK293 tox 79µM*, NIH3T3 tox 63µM*, NPR1 antag -5%[70.6 µM] and FLuc inh inactive.
For Cc1cc(CN2CCOc3c(O)cc(-c4ccccc4C)cc3C2)on1 the results were HEK293 tox inconclusive, NIH3T3 tox inconclusive, NPR1 antag -2% and FLuc inh inactive.
CC(c1ccc(F)cc1)N1Cc2cc(NC(=O)c3cccs3)ccc2OCC1=O (stereo not given) was read as HEK293 tox 22µM*, NIH3T3 tox inconclusive, NPR1 antag inconclusive and FLuc inh inactive.
`COc1ccc(CN2Cc3cc(NC(=O)c4ccc5c(c4)OCO5)ccc3OC(C)C2=O)cc1` (stereo not given) gave HEK293 tox 22µM*, NIH3T3 tox inconclusive, NPR1 antag -23% and FLuc inh inactive.
Screening COc1ccc(Cl)cc1-c1ccc2c(c1)C(=O)N1CCN(C(=O)c3ccc(N(C)C)cc3)C[C@@H]1C(=O)N2 returned HEK293 tox inconclusive, NIH3T3 tox inconclusive, NPR1 antag -9% and FLuc inh inactive.
Screening O=C(CNC(=O)c1ccc(-c2cccc(C(F)(F)F)c2)cc1)NCCc1ccc(Cl)cc1 returned HEK293 tox -17% and NIH3T3 tox -2%.
For O=C(NCc1ccc(F)cc1)N1CC(Oc2ccc(-c3noc(-c4ccccc4)n3)cc2)C1 the results were HEK293 tox inconclusive, NIH3T3 tox inconclusive, NPR1 antag 14µM* and FLuc inh inconclusive.
`COc1cccc(-c2cc(-c3ccccc3)nc3c(C)noc23)c1` gave HEK293 tox inconclusive, NIH3T3 tox inconclusive, NPR1 antag 1%[70.6 µM] and FLuc inh inactive.
Cc1nn(-c2ccccc2)c2c1C(C1CC1)N(C1CCCN(C(=O)c3ccc(F)cc3)C1)C2=O (stereo not given) was read as HEK293 tox 32µM* and NIH3T3 tox inconclusive.
Cc1ccc2nc(CO[C@H]3CN(Cc4ccc(F)c(F)c4)C[C@H]3F)[nH]c2c1 was read as HEK293 tox inconclusive, NIH3T3 tox inconclusive, NPR1 antag -27%[70.6 µM] and FLuc inh inactive.
Cc1nn(-c2ccccc2)c2c1C(C)N(C1CCCN(C(=O)N(C)C)C1)C2=O (stereo not given) was read as HEK293 tox inconclusive and NIH3T3 tox -19%.
Screening O=C(c1cccs1)N1CCC2(CC1)SCC(=O)N2c1ccc(Cl)cc1 returned HEK293 tox -22%, NIH3T3 tox -26%, NPR1 antag -3% and FLuc inh inactive.
COc1ccc(-c2nnc([C@H]3CCN(C(=O)c4ccc(F)cc4)C3)o2)cc1 was read as HEK293 tox -12%[172 µM], NIH3T3 tox -21%[138 µM], NPR1 antag 1%[70.6 µM] and FLuc inh inactive.
`CC(C)CCN1CCOc2cc(C(=O)Nc3nccs3)ccc2C1` gave HEK293 tox 100µM*, NIH3T3 tox inconclusive, NPR1 antag -18%[70.6 µM] and FLuc inh inconclusive.
`Cc1nnc2ccc(N3CCCC(NC(=O)Cc4ccc(F)cc4)C3)nn12` (stereo not given) gave HEK293 tox 2%[172 µM] and NIH3T3 tox -20%[138 µM].
`CCc1nc2c(c(-c3ccc(O)cc3)n1)CN(Cc1cccc3ccccc13)CC2` gave HEK293 tox 89µM*, NIH3T3 tox inconclusive, NPR1 antag -21% and FLuc inh inactive.
For COCCNC(=O)c1ccc(OC2CCN(CCC(C)c3ccc(C)o3)CC2)c(Cl)c1 (stereo not given) the results were HEK293 tox 89µM*, NIH3T3 tox inconclusive, NPR1 antag 1% and FLuc inh inactive.
For O=C(c1ccc2ncccc2c1)N1CCCN(c2cc(-c3ccc(Cl)cc3)[nH]n2)CC1 the results were HEK293 tox 35µM*, NIH3T3 tox inconclusive, NPR1 antag inconclusive and FLuc inh inactive.
For Cc1ccc(Nc2ccnc(N3CCCC3C(=O)NCC(F)F)n2)cc1 (stereo not given) the results were HEK293 tox 40µM* and NIH3T3 tox inconclusive.
For Cc1ccc(C)c(-c2cc3c(=O)n(CCNC(=O)c4ccccc4)ccn3n2)c1 the results were HEK293 tox inconclusive, NIH3T3 tox inconclusive, NPR1 antag -13% and FLuc inh inactive.
`CC(C)Cn1c(=O)c(C(=O)N2CCN(C(=O)Nc3ccc(Cl)cc3)CC2)nc2cccnc21` gave HEK293 tox inactive and NIH3T3 tox -19%.
`CCCCc1ccc(-n2cc(CN3CCN(C(C)=O)CC(O)C3)cn2)cc1` (stereo not given) gave HEK293 tox inconclusive, NIH3T3 tox inconclusive, NPR1 antag -3% and FLuc inh 40µM*.
COc1cccc(CNC(=O)[C@@H]2C[C@@H](O)CN2C2CCN(C(=O)Cc3c(C)noc3C)CC2)c1 was read as HEK293 tox inactive and NIH3T3 tox -3%.
Screening CC(C)NC(=O)c1cc(-c2ccc(Cl)nc2)nc2c1cnn2C returned HEK293 tox inconclusive and NIH3T3 tox 22µM*.
COc1ccc(CN2CCN(c3ncnc4c3CCC4)CC2CCO)c(C)c1C (stereo not given) was read as HEK293 tox 10µM*, NIH3T3 tox inconclusive, NPR1 antag -25% and FLuc inh inactive.
Screening Cc1ccc(C)c(C(=O)N2CCN(c3cc(-c4ccc(Cl)cc4)[nH]n3)CC2)c1 returned HEK293 tox 25µM*, NIH3T3 tox inconclusive, NPR1 antag 14µM* and FLuc inh inactive.
For CC(C)NC(=O)c1cccc2c1CCN2C(=O)C1CC1 the results were HEK293 tox 3%, NIH3T3 tox inconclusive, NPR1 antag -2% and FLuc inh inactive.
Screening c1cnc2nc(-c3c[nH]c4ccccc34)[nH]c2c1 returned HEK293 tox inconclusive, NIH3T3 tox inconclusive, NPR1 antag -25%[70.6 µM] and FLuc inh 45µM*.
`CCOCCNC(=O)C1CCCN1Cc1ccc(-c2cc(C)cc(C)c2)cc1` (stereo not given) gave HEK293 tox 35µM* and NIH3T3 tox inconclusive.
For CC(C)(C)CN1CCOC[C@H]1c1ncc(-c2ccc(F)cc2F)[nH]1 the results were HEK293 tox inconclusive, NIH3T3 tox inconclusive, NPR1 antag -5%[70.6 µM] and FLuc inh inactive.
